Source: PubChem BioAssay AID1159580 (chemical genetic matrix, 2015)
Among all 5,500 compounds or so, about 2,000 (36%) were called active. Inconclusive results (about 18%) are left out. Rule as the data show it: active = normalized growth mostly below about 0.91 (no sharp cut-off); inconclusive = no clear call, values can overlap the other calls; inactive = mostly above about 0.92. The list shows a part of the results.

Test: chemical genetic growth profiling, strain panel (AID 1159580);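 also: tested at 20 µM; growth read once vehicle control cultures reached saturation at 30 °C; 1 = growth at the plate median or of vehicle wells; lower values mean less growth of the strain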
Settings: growth OD
[1] = S. cerevisiae deletion strains, locus YGR078C, strain PAC10, hits give low values
[2] = S. cerevisiae deletion strains, locus YMR307W, strain GAS1, hits give low values
[3] = S. cerevisiae deletion strains, locus YNL153C, strain GIM3, hits give low values
[4] = S. cerevisiae deletion strains, locus YAL013W, strain DEP1, hits give low values
[5] = S. cerevisiae deletion strains, locus YBR229C, strain ROT2, hits give low values
[6] = S. cerevisiae deletion strains, locus YDL101C, strain DUN1, hits give low values
[7] = S. cerevisiae deletion strains, locus YDL134C, strain PPH21, hits give low values
[8] = S. cerevisiae deletion strains, locus YDR150W, strain NUM1, hits give low values
[9] = S. cerevisiae deletion strains, locus YEL061C, strain CIN8, hits give low values
[10] = S. cerevisiae deletion strains, locus YHR030C, strain SLT2, hits give low values
[11] = S. cerevisiae deletion strains, locus YHR087W, strain rtc3, hits give low values
[12] = S. cerevisiae deletion strains, locus YJR043C, strain POL32, hits give low values
[13] = S. cerevisiae deletion strains, locus YJR075W, strain HOC1, hits give low values
[14] = S. cerevisiae deletion strains, locus YLR039C, strain RIC1, hits give low values
[15] = S. cerevisiae deletion strains, locus YLR058C, strain SHM2 (second series), hits give low values
[16] = S. cerevisiae deletion strains, locus YLR085C, strain ARP6, hits give low values
[17] = S. cerevisiae deletion strains, locus YLR262C, strain YPT6, hits give low values
[18] = S. cerevisiae deletion strains, locus YML094W, strain GIM5, hits give low values
[19] = S. cerevisiae deletion strains, locus YMR219W, strain ESC1, hits give low values
[20] = S. cerevisiae deletion strains, locus YMR263W, strain SAP30, hits give low values
[21] = S. cerevisiae deletion strains, locus YNL298W, strain CLA4 (second series), hits give low values
[22] = S. cerevisiae deletion strains, locus YNL322C, strain KRE1, hits give low values
[23] = S. cerevisiae deletion strains, locus YNR030W, strain Alg12, hits give low values
[24] = S. cerevisiae deletion strains, locus YPL055C, strain LGE1, hits give low values
[25] = S. cerevisiae deletion strains, locus YPL241C, strain CIN2, hits give low values
[26] = S. cerevisiae deletion strains, locus YPR135W, strain CTF4, hits give low values
[27] = S. cerevisiae deletion strains, locus YCL061C, strain MRC1, hits give low values
[28] = S. cerevisiae deletion strains, locus YJL187C, strain SWE1, hits give low values

Measured: normalized growth

CNc1cc(NS(=O)(=O)c2ccc(N)cc2)nc(NC)n1
inactive: S. cerevisiae deletion strains, locus YAL040C, strain CLN3, hits give low values 0.991 | S. cerevisiae deletion strains, locus YCL061C, strain MRC1 (second series), hits give low values 0.986 | S. cerevisiae deletion strains, locus YDR363W, strain ESC2, hits give low values 0.974 | S. cerevisiae deletion strains, locus YER002W, strain NOP16, hits give low values 0.98 | [1] 0.994 | [2] 1 | [3] 1.01 | S. cerevisiae deletion strains, locus YNL175C, strain NOP13, hits give low values 0.993 | S. cerevisiae deletion strains, locus YNL197C, strain WHI3, hits give low values 0.991 | S. cerevisiae deletion strains, locus YNL224C, strain SQS1, hits give low values 0.994 | S. cerevisiae deletion strains, locus YOR083W, strain WHI5 (second series), hits give low values 0.993

CCC(=O)Nc1cc(F)ccc1C
inactive: [4] 0.999 | [5] 1 | [6] 1 | [7] 1 | [8] 0.968 | [9] 0.997 | [1] 1 | [10] 0.985 | [11] 1.01 | [12] 0.985 | [13] 1 | S. cerevisiae deletion strains, locus YKL190W, strain CNB1, hits give low values 1.01 | [14] 1.01 | [15] 1 | [16] 1.02 | [17] 1.01 | [18] 1.01 | [19] 0.997 | [20] 0.996 | S. cerevisiae deletion strains, locus YNL128W, strain TEP1, hits give low values 0.998 | [3] 0.987 | [21] 1.01 | [22] 0.997 | [23] 1.01 | [24] 1.09 | [25] 0.89 | [26] 0.987 | S. cerevisiae strains, strain wild type, hits give low values 1.01

CC(C)(C)c1ccc(NC(=O)Cc2cc(F)cc(F)c2)cc1
active: [16] 1.26 [resistant]
inactive: [4] 0.993 | [5] 0.995 | [27] 0.97 | [6] 1.02 | [8] 0.902 | [9] 0.997 | [1] 0.979 | [10] 0.988 | [11] 0.984 | [28] 0.985 | [12] 1 | [13] 0.933 | [14] 0.939 | [15] 0.986 | [17] 0.941 | [18] 0.994 | [19] 0.988 | [20] 1 | [2] 1.05 | [3] 0.989 | [21] 0.97 | [22] 0.985 | [23] 0.985 | [24] 0.885 | [25] 0.949 | [26] 1

CC(C)(C)C(=O)Nc1ccc(F)cc1
inactive: [4] 1 | [5] 1 | [27] 0.991 | [6] 0.994 | [7] 1.02 | [8] 0.985 | [9] 1.01 | [1] 0.999 | [10] 1.02 | [11] 1 | [28] 1.01 | [12] 1.01 | [13] 0.962 | [14] 1.07 | [15] 1.01 | [16] 1.05 | [17] 1.01 | [18] 1 | [19] 1 | [20] 1 | [3] 0.995 | [21] 1.04 | [22] 0.994 | [23] 1.02 | S. cerevisiae deletion strains, locus YOL006C, strain TOP1, hits give low values 1.01 | [24] 0.946 | [25] 1.01 | [26] 0.956
